Giardia killer: Giardia lamblia killing. Giardia lamblia trophozoite viability. activity change, % at 7.66 µM, hits read low. actives 0.15% (n = 340,000). AID 540267; in the data active means activity change below about -80%; inconclusive means between about -30% and that limit;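 further: parasites exposed to compound for two days anaerobically before the ATP read; on the % scale 0 is the no-effect control and ±100 the full control effect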
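Trophozoite viability was measured as ATP-dependent luminescence, read 15-30 min after reagent addition. Before that, parasites at 100 cells/well were exposed to compounds for 48 h, anaerobically, at 37 deg C.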
TGFb inhibitor: TGF-b pathway inhibition. AID 588855. HepG2 CAGA-GFP TGF-b/SMAD3 reporter, GFP fluorescence, 18 h; TGF-beta stimulated, 500 pg/mL final. Potency, µM (series often up to 46.1 µM), inactives show top-dose activity, negative = inhibition, hits mostly inhibitors. actives 1.2% (n = 410,000); further: potency means the concentration at half of the fitted maximal effect; on the % scale 0 is the no-effect control and ±100 the full control effect; nearly all actives have a fitted effect of over 65% in size
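Smad-responsive CAGA-GFP expression was quantified in HEPG2 cells exposed to compounds and 500 pg/mL final TGF-beta for 18 h at 37 degrees C; unstimulated wells defined full inhibition.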
uPA generation: inhibitors of cell surface uPA generation | Potency, µM (titrated, usually from 38.3 µM), for inactives: at the highest dose activity change, negative = inhibition, usual class: inhibitors | cell surface uPA generation assay, qHTS | actives 0.31% (n = 330,000); active means well fitted inhibition curve with a large enough effect; inconclusive means small, poorly fitted or top-dose-only effect; inactive means no such curve, though single readings can be large or run the other way; tested in mouse RAW 264.7 cells; further: potency means the concentration at half of the fitted maximal effect; on the % scale 0 is the no-effect control and ±100 the full control effect; nearly all actives have a fitted effect of over 55% in size
HepG2 tox: counter-screen for TGF-b inhibitors: cytotoxicity in HepG2 cells. HepG2 CAGA-GFP viability, ATP luminescence, 18 h. actives 0.76% (n = 410,000). AID 588856. Potency, µM (highest dose often 46.1 µM), inactives show top-dose activity change, negative = cytotoxicity, actives largely listed as cytotoxic; further: potency means the concentration at half of the fitted maximal effect
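HepG2 CAGA-GFP cells (1000/well, DMEM with 1% FBS) received compound, then TGF-beta at 500 pg/mL final, and were incubated 18 hours at 37 degrees C. Viability was read by CellTiter-Glo luminescence. Media-only wells were set as complete cell-killing and DMSO as no toxicity.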
ATXN2 expr inh: inhibitors of ATXN2 expression. Potency, µM (top dose mostly 57 µM), for the others: top-dose activity change, negative = inhibition, usual class: inhibitors. HEK-293 ATXN2-luciferase reporter, luminescence, 24 h. actives 0.72% (n = 360,000); further: potency means the concentration at half of the fitted maximal effect; on the % scale 0 is the no-effect control and ±100 the full control effect; nearly all actives have a fitted effect of over 55% in size
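qHTS (up to 57 uM final) was run with 24 h compound exposure of reporter cells at 37 °C. Each well was multiplexed: SteadyGlo luminescence measured ATXN2-luciferase expression after a fluorogenic Gly-Phe-AFC viability readout (25 uM final).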
ATXN viability: cell viability loss in ATXN counter-screen; S2 cells (HEK-293 line with an ATXN2-luciferase reporter) viability, CellTiter-Fluor protease fluorescence, 24 h; Potency, µM (top dose mostly 56.7 µM), most hits filed as cytotoxic; actives 0.49% (n = 400,000); further: potency means the concentration at half of the fitted maximal effect; nearly all actives have a fitted effect of over 40% in size
Active calls of the source: *. Shown are actives, neighbours in structure and some others; about 2.6% of the full set was active somewhere. Unless noted, the call rests on the fitted dose curve; in most records, active means well fitted curve in the direction sought with a large enough effect; inconclusive means small, poorly fitted or top-dose-only effect, or another doubt; inactive means no such curve, though single readings can be large; an effect the other way counts as inactive or inconclusive.

`CC(C)(C)CC(=O)Nc1cc(S(=O)(=O)N2CCCCCC2)ccc1Cl` gave Giardia killer 11, TGFb inhibitor -24%, uPA generation -7%, HepG2 tox -24%, ATXN2 expr inh -11% and ATXN viability inactive.
For O=[N+]([O-])c1c(NCCCO)cc(Sc2ccc(Cl)cc2)c2nonc12 the results were Giardia killer 0, TGFb inhibitor 5%, uPA generation inconclusive, HepG2 tox -22%, ATXN2 expr inh inconclusive and ATXN viability 32µM*.
Screening CC1=C(CC[C@@H](C)CO)OC2CC3C4CCC5CC(O)CCC5(C)C4CC(=O)C3(C)C12 (stereo not given in full) returned Giardia killer -1, TGFb inhibitor 2%, uPA generation -11%, HepG2 tox -25%, ATXN2 expr inh 25µM* and ATXN viability inconclusive.
`CC(C)(C)n1ncc2c(=O)n(Cc3ccc(Cl)c(SC(F)(F)F)c3)cnc21` gave TGFb inhibitor 1% and HepG2 tox -11%.
`O=C1c2ccccc2-c2onc3c(N4CCN(CCO)CC4)cc(N4CCN(C(=O)c5ccco5)CC4)c1c23` gave Giardia killer 7, TGFb inhibitor 13µM*, uPA generation 2%, HepG2 tox 18µM* and ATXN2 expr inh inconclusive.
`COCCN1C(=O)N[C@@H](c2cccc(C(F)(F)F)c2)[C@H](C(C)=O)[C@H]1C` gave Giardia killer -5, TGFb inhibitor inconclusive, uPA generation -1%, HepG2 tox 18µM*, ATXN2 expr inh 7% and ATXN viability inactive.
For COc1cc(F)c(F)c(Nc2ccc(I)cc2F)c1NS(=O)(=O)C1(C[C@H](O)CO)CC1 the results were ATXN2 expr inh -6%.
Screening COc1cccc(Nc2nc(C(N)Cc3ccc(C(F)(F)F)cc3)cs2)n1 (stereo not given) returned TGFb inhibitor inconclusive, HepG2 tox 10µM* and ATXN2 expr inh 20µM*.
c1ccc(COc2ncnc3c2ncn3CCCNCC(c2ccccc2)c2ccccc2)cc1 was read as TGFb inhibitor 16µM*, HepG2 tox 11µM* and ATXN2 expr inh inconclusive.
For CCNC(=S)Nc1cccc(S(=O)(=O)Nc2ccccc2OC)c1 the results were Giardia killer 2, TGFb inhibitor -4%, uPA generation 1%, HepG2 tox -4%, ATXN2 expr inh -18% and ATXN viability inactive.
Screening O=C(O)c1ccc(NC(=O)c2cc3c([nH]c2=O)CCCC3=O)cc1 returned TGFb inhibitor 13% and HepG2 tox -15%.
For CCOC(=O)CSC1=NC(=O)/C(=C\c2ccc(Cl)cc2)S1 the results were Giardia killer -7, TGFb inhibitor 9%, uPA generation -7%, HepG2 tox -41%, ATXN2 expr inh 25µM* and ATXN viability inconclusive.
C#CCN(Cc1ccc(OC)cc1)S(=O)(=O)C=C was read as TGFb inhibitor -22% and HepG2 tox 15%.
`Cc1sccc1Br` gave ATXN2 expr inh 5% and ATXN viability inactive.
`Cc1nn(C)c(C)c1/C=C(/C(=O)C(C)(C)C)n1cncn1` gave Giardia killer 12, TGFb inhibitor -19%, uPA generation -17%, HepG2 tox 5%, ATXN2 expr inh -18% and ATXN viability inactive.
For NC(=O)c1c(OCc2c(F)cc(Br)cc2F)nsc1NC(=O)NCCCCN1CCCC1 the results were ATXN2 expr inh 31µM*.
For O=C1C=C(O)c2cccc(O)c2C1=O the results were Giardia killer 3, TGFb inhibitor -1%, uPA generation 5%, HepG2 tox 3%, ATXN2 expr inh -18% and ATXN viability inactive.
For COc1ccc(-c2cc(=O)c3c(O)c(OC)c(OC)c(OC)c3o2)cc1 the results were Giardia killer inconclusive, TGFb inhibitor inconclusive, uPA generation -1%, HepG2 tox -11%, ATXN2 expr inh 8% and ATXN viability inconclusive.
Screening Cc1ccc(NC(/C=C/N(C)C)=C/C(=O)C(F)(F)F)c(C)c1 returned Giardia killer -9, TGFb inhibitor 20µM*, uPA generation 1%, HepG2 tox -3%, ATXN2 expr inh -28% and ATXN viability inactive.
O=C(Cn1cc(C(=O)c2ccco2)c2ccccc21)Nc1ccccc1F was read as Giardia killer -24, TGFb inhibitor 10%, uPA generation -5%, HepG2 tox -11%, ATXN2 expr inh -15% and ATXN viability inactive.
CSc1ncccc1C(=O)OCC(=O)c1cc(C)n(C)c1C was read as Giardia killer -27, TGFb inhibitor -9%, uPA generation 5%, HepG2 tox 1%, ATXN2 expr inh 56% and ATXN viability inactive.
`CCN(CC)S(=O)(=O)c1ccc(N/N=C/c2ccc(O)cc2)nc1` gave Giardia killer 8, TGFb inhibitor -6%, uPA generation -15%, HepG2 tox -22%, ATXN2 expr inh 4% and ATXN viability inactive.
CCCCN1CC[C@H]2C=CC[C@@H](C(=O)NCc3cccnc3)[C@H]2C1=O was read as TGFb inhibitor -4% and HepG2 tox -1%.
Screening Cc1cccc(CCN2C(N(C)C)=NC[C@@H]2Cc2ccccc2)c1 returned Giardia killer 1, TGFb inhibitor 2%, uPA generation 10µM*, HepG2 tox -3%, ATXN2 expr inh -19% and ATXN viability inconclusive.
For CC(C)c1ccc(NC(=O)c2cc(S(=O)(=O)NCCC3=CCCCC3)ccc2F)cc1 the results were TGFb inhibitor inconclusive, HepG2 tox 13µM*, ATXN2 expr inh inconclusive and ATXN viability inconclusive.
`O=C(NNC(=S)Nc1cccc(C(F)(F)F)c1)c1cccc(Cl)c1` gave Giardia killer 13, TGFb inhibitor inconclusive, uPA generation -2%, HepG2 tox -67%, ATXN2 expr inh inconclusive and ATXN viability inconclusive.
Screening CC1(C)CC(=O)C=C(c2ccc(-c3cnc4ccccc4c3)cc2)C1=O returned TGFb inhibitor -6%, HepG2 tox -23%, ATXN2 expr inh inconclusive and ATXN viability 7.9µM*.
O=C1C=C(c2cccc(CO)c2)C[C@@H](c2ccc(F)cc2)C1 was read as Giardia killer -6, TGFb inhibitor 2%, uPA generation 15%, HepG2 tox -15%, ATXN2 expr inh -5% and ATXN viability inactive.

Screens (PubChem)
